The record followed here is ChEMBL document CHEMBL4808148, “HDAC6 screening dataset using tau-based substrate in an enzymatic assay yields selective inhibitors and activators” (2021).

Each structure is given as a SMILES string. In all, about 5,600 compounds went through this assay and about 150 (2.7%) showed an effect of 50% or more. For the sample, strong results were picked, then their nearest neighbours and some compounds at random.

For the assay, the target named is T1, Protein deacetylase HDAC6 (Homo sapiens) (UniProt Q9UBN7).
T1 sequence (whole entry): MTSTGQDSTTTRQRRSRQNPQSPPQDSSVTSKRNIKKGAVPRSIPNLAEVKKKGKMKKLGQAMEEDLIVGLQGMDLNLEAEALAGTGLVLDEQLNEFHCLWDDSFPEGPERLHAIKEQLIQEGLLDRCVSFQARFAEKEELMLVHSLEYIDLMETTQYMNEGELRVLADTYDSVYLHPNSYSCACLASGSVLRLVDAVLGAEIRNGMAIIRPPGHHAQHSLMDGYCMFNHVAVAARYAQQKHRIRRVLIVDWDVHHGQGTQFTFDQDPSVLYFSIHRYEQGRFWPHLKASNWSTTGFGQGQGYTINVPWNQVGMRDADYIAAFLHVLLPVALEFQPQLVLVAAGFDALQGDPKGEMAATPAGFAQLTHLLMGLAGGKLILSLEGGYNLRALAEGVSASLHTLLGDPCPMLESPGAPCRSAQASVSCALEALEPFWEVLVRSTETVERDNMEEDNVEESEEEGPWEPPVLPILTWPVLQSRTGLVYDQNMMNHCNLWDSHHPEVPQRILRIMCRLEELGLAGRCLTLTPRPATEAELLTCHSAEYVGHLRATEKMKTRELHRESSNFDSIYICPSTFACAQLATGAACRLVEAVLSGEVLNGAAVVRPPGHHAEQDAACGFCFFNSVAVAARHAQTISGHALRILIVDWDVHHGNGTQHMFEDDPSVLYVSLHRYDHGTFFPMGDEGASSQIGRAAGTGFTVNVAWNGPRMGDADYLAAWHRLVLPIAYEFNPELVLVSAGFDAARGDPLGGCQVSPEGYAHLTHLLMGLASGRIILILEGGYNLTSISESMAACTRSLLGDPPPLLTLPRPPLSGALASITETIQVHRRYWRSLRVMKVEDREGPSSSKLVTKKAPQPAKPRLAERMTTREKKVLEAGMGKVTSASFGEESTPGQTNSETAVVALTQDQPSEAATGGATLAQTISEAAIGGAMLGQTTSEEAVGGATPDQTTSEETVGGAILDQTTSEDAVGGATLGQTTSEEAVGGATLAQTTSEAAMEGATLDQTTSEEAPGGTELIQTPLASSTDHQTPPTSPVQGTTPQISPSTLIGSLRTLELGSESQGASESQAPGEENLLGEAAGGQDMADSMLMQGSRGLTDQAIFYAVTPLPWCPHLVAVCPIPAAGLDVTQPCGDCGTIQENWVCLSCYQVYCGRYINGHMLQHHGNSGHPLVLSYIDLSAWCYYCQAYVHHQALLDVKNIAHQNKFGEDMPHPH
The conditions noted are these: at 10 µM.
On to `Cc1cc(O)c2c(c1)C(=O)c1cccc(O)c1C2=O`, for which the inhibition is 6.5%. Under `CCc1nc(C(N)=O)c(Nc2ccc(N3CCC(N4CCN(C)CC4)CC3)c(OC)c2)nc1NC1CCOCC1` stands 0.8%; under `Cc1cc(C)c(N)c(C#Cc2cccc(F)c2)n1`, 93%.

On to `N#Cc1c[nH]c2c(C(=O)N3CCN(CCc4ccc(F)cc4)CC3)cccc12`, for which the inhibition is 4.22%. With `Cc1cccc(C#Cc2ccccc2)n1` the figure was 94.7%; with `C=CC(C)(O)CCC=C(C)C` (centres undefined), 1.97%. Under `CN1C(=O)N[C@H](Cc2c[nH]c3c(Cl)cccc23)C1=O` stands 2.4%; under `O=c1c(O)c(-c2ccc(O)cc2O)oc2cc(O)cc(O)c12`, 2.84%.

For the compound `CSc1nc(-c2ccc(F)cc2)c(-c2ccnc(NC(C)c3ccccc3)c2)[nH]1` (centres undefined), the inhibition was -0.06%.

On to `C[C@@]1(F)[C@H](O)[C@@H](CO)O[C@H]1n1ccc(N)nc1=O`, for which the inhibition turned out to be -2.29%. With `CCOc1cccc(NC(=O)c2ccc(N3CCCC3)c(C(F)(F)F)c2)c1` the figure was 0.15%; with `O=C1NC(=O)/C(=C/c2ccc(-c3ccc(F)cc3O)o2)S1`, 87%; with `O=c1oc2cc(O)ccc2s1`, -3.98%. In the case of `Cn1cc(-c2ccc(S(=O)(=O)n3ccc(/C=C/C(=O)Nc4ccccc4N)c3)cc2)cn1`, the inhibition was 9.5%. Under `NS(=O)(=O)c1ccc(NC(=O)Nc2ccc(F)cc2)cc1` stands 0.46%; under `CN(C)c1ccc(/C=C2\C(=O)Nc3ccccc32)cc1`, 96.3%; under `O[C@H]1CC[C@H](Nc2nc(-c3ccccc3)nc3[nH]ccc23)CC1`, 2.15%.

Take `O=C(Nc1ccc(O)cc1)c1ccccc1O`: the inhibition is 44.6%.

With `Cc1ccc(-c2ccc(C)cn2)nc1`, the inhibition came out at 70.4%. Under `CCCCCCCCCCCCCCCCCCCCCC(=O)Nc1ccn([C@@H]2O[C@H](CO)[C@@H](O)[C@@H]2O)c(=O)n1` stands -7.93%; under `O=C1Nc2ccccc2/C1=C1/Nc2ccccc2/C1=N\O`, 36.4%; under `O=C(c1ccc(CN2CCOCC2)cc1)N1CCN(C2CC2)CC1`, 4.17%. With `CC(C)(C)C1CCc2c(sc(NC(=O)c3ccco3)c2C(=O)O)C1` (centres undefined) the figure was -1.94%; with `O=C(NCCO)c1cc(C(=O)NCCO)cc(C(=O)NCCO)c1`, -2.63%. With `CN(C)C(=O)COC(=O)Cc1ccc(OC(=O)c2ccc(NC(=N)N)cc2)cc1` the figure was 96.5%; with `CCCOCCn1c(=O)c(N2CCN(CCO)CC2)nc2cnc(-c3ccc(OC)nc3)cc21`, 2%. With `CCOC(=O)[C@@]1(CCCCCCOc2ccc(Cl)cc2)CO1`, the inhibition came to -2.98%. With `COc1cc2nc(N3CCN(C(=O)C4COc5ccccc5O4)CC3)nc(N)c2cc1OC` (centres undefined) the figure was -3.15%.

Take `CS(=O)(=O)N(Cc1ccco1)CC(O)Cn1c2ccccc2c2ccccc21` (centres undefined): the inhibition is -5.79%.

As usually defined, the inhibition is the drop in the measured response relative to a control, in per cent.
